Assay results: PubChem BioAssay (Tox21)
Records with an inconclusive call do not appear. The source made the active and inactive calls. Unless noted, the call rests on the fitted dose curve; in most records, active means well fitted curve in the direction sought with a large enough effect in the repeat runs; inconclusive means weak or mixed curves; inactive means no such curve, though single readings can be large; an effect the other way counts as inactive or inconclusive.

Legend:
[1] = target: Thyrotropin receptor (Homo sapiens) (UniProt P16473); assay: qHTS assay to identify small molecule agonists of the thyroid stimulating hormone receptor (TSHR) signaling pathway (AID 1224843; calls by dose curve; further: nearly all actives have a fitted effect of over 45% in size)
Thyrotropin receptor (Homo sapiens), sequence (P16473 whole entry, looked up): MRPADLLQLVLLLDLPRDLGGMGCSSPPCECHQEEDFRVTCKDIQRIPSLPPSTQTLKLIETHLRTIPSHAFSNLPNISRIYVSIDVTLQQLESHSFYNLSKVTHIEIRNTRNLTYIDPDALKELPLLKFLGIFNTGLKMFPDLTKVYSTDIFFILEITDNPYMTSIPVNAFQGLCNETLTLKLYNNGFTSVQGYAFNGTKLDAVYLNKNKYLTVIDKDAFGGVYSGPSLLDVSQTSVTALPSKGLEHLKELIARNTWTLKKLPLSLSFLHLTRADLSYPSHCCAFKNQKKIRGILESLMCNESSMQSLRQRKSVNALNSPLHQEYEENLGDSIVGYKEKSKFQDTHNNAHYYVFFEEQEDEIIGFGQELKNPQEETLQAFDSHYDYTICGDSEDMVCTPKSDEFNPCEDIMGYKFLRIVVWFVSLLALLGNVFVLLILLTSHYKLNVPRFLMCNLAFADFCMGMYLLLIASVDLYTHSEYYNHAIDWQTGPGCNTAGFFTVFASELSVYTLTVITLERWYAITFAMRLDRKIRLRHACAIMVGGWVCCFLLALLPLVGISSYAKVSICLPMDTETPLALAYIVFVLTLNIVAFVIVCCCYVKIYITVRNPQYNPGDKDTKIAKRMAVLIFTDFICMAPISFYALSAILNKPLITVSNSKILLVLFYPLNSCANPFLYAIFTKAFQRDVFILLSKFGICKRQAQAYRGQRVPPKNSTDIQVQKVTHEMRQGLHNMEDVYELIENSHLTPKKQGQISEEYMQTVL
Method in brief: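 Steps: seed 800 TSHR-HEK293 cells per well; add test compound and hold 30 min at ambient temperature; dispense cAMP-d2 then anti-cAMP cryptate; incubate 1 h at ambient; measure fluorescence intensity.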

[2] = qHTS assay to identify small molecule agonists of the hypoxia (HIF-1) signaling pathway - cell viability counter screen (AID 1224844; calls by dose curve; further: nearly all actives have a fitted effect of over 50% in size)
Method in brief: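 Cells (HRE-bla ME-180, 2,000 per well) sat 5 hrs at 37C, got compound for 17 hrs, were read for CCF4-AM FRET, and were finally lysed with CellTiter-Glo for a 30 min room-temperature luminescence read.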

[3] = qHTS assay to identify small molecule agonists of H2AX (AID 1224845; active means well fitted activation curve with a large enough effect in the signal ratio in the repeat runs, not every such curve was filed as active; the % refers to the signal ratio)
Method in brief: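 Wild-type CHO-K1 cells, plated overnight, exposed 3hr at 37C to 15 concentrations (0.76% DMSO final). Lysed, then HTRF anti-pH2AX (S139) cryptate and anti-H2AX-d2 antibodies, 24 hr room temperature; 665/620 nm emission read.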

[4] = qHTS assay to identify small molecule agonists of the hypoxia (HIF-1) signaling pathway (AID 1224846; active means well fitted activation curve with a large enough effect in the signal ratio in the repeat runs, not every such curve was filed as active; the % refers to the signal ratio)
Method in brief: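 A low-serum medium (0.5% dialyzed FBS) holding 2,000 HRE-bla ME-180 cells per well is preincubated for 5 hrs, dosed with compounds by pintool, and kept a further 17 hrs at 37C, 5% CO2 before CCF4-AM FRET detection of beta-lactamase.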

[5] = qHTS assay to identify small molecule agonists of H2AX - cell viability counter screen (AID 1224847; calls by dose curve; further: top concentration of the series differs between compounds; nearly all actives have a fitted effect of over 30% in size)
Method in brief: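 Cells plated first: CHO-K1, 1000 per well in 10% FBS medium, incubated overnight at 37C. Then 15-point compound titration added (final DMSO 0.76%) for 3 hr. Finally CellTiter-Glo added and luminescence read.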

[6] = qHTS assay to identify small molecule antagonists of the estrogen related receptor (ERR) signaling pathway from Tox21 library (AID 1224848); further: nearly all actives have a fitted effect of over 50% in size; further: potency means the concentration at half of the fitted maximal effect
Method in brief: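 Luminescent reporter read-out (ONE-Glo) from NTP's ERR cell line after 18 h treatment at 37 C with DMSO-dissolved Tox21 compounds; cells pre-plated 6 h beforehand at 2,000 per well.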

[7] = qHTS assay to identify small molecule agonists of the estrogen related receptor (ERR) signaling pathway from Tox21 library (AID 1224849; calls by dose curve; further: nearly all actives have a fitted effect of over 15% in size); conditions: ERR reporter cell line, ONE-Glo luciferase, 18 h; at 92.4 µM (top of the series) unless noted
Method in brief: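 Screening used an NTP-provided ERR luciferase cell line. Compounds in DMSO were added 6 h after seeding and left 18 h at 37 C before a 30 min ONE-Glo step and luminescence reading.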

[8] = qHTS RealTime-Glo MT Cell Viability Assay in HepG2 cells - 24 hour (AID 1224867); further: nearly all actives have a fitted effect of over 50% in size
Method in brief: (§1)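 Cell number in HepG2 cultures estimated from NanoLuc luminescence generated by metabolic reduction of a prosubstrate by living cells. The homogeneous, nonlytic format allowed repeated reads at 0, 8, 16, 24, 32 and 40 h of compound exposure.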

[9] = qHTS RealTime-Glo MT Cell Viability Assay in HEK293 cells - 32 hour (AID 1224868); further: top concentration of the series differs between compounds; nearly all actives have a fitted effect of over 50% in size
Method in brief: (§2)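 Homogeneous bioluminescent viability format in HEK293 cells (600 cells/well). Following 5 h at 37 C/5% CO2, 23 nL compound was pintooled; the signal was measured repeatedly during 40 h incubation.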

[10] = A CellTox Green Cytotoxicity Assay to monitor cytotoxicity in HEK293 cells - 0 hour (AID 1224869); further: nearly all actives have a fitted effect of over 50% in size
Method in brief: (§3)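 Fluorescence intensity, read at 0, 8, 16, 24, 32 and 40 h of compound treatment, reflected dye binding to DNA of dead HEK293 cells; compounds (23 nL, DMSO) were added 5 h after plating cells with reagent.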

[11] = qHTS RealTime-Glo MT Cell Viability Assay in HepG2 cells - 40 hour (AID 1224870); further: nearly all actives have a fitted effect of over 50% in size
Method in brief: (§4)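 HepG2 cells (600/well) mixed with RealTime-Glo MT reagent, settled 5 h at 37 C/5% CO2 before compound addition. Nonlytic NanoLuc luminescence from viable-cell prosubstrate reduction read repeatedly during 40 h treatment at 37 C.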

[12] = A CellTox Green Cytotoxicity Assay to monitor cytotoxicity in HEK293 cells - 40 hour (AID 1224871); further: nearly all actives have a fitted effect of over 45% in size
Method in brief: as §3

[13] = qHTS RealTime-Glo MT Cell Viability Assay in HEK293 cells - 16 hour (AID 1224872); further: nearly all actives have a fitted effect of over 50% in size; further: potency means the concentration at half of the fitted maximal effect
Method in brief: as §2

[14] = qHTS RealTime-Glo MT Cell Viability Assay in HepG2 cells - 8 hour (AID 1224873); further: nearly all actives have a fitted effect of over 55% in size
Method in brief: as §4

[15] = qHTS RealTime-Glo MT Cell Viability Assay in HEK293 cells - 40 hour (AID 1224874); conditions: RealTime-Glo luminescence; max response: active compounds read low; further: nearly all actives have a fitted effect of over 50% in size; further: potency means the concentration at half of the fitted maximal effect
Method in brief: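 Viable HEK293 cells reduce a cell-permeant prosubstrate; the product diffuses out and is consumed by NanoLuc in the medium to give light. Compounds went in after a 5 h incubation and plates were read over the treatment course.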

[16] = A CellTox Green Cytotoxicity Assay to monitor cytotoxicity in HEK293 cells - 24 hour (AID 1224875); further: nearly all actives have a fitted effect of over 45% in size
Method in brief: as §3

[17] = qHTS RealTime-Glo MT Cell Viability Assay in HepG2 cells - 32 hour (AID 1224877); further: nearly all actives have a fitted effect of over 55% in size
Method in brief: as §1

[18] = A CellTox Green Cytotoxicity Assay to monitor cytotoxicity in HepG2 cells - 24 hour (AID 1224878); further: nearly all actives have a fitted effect of over 45% in size
Method in brief: (§5)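 Using 1536-well format, dye-containing HepG2 suspension was seeded, allowed 5 h at 37 C/5% CO2, dosed by pintool with compounds, positive and negative controls, and imaged for fluorescence across 40 h.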

[19] = A CellTox Green Cytotoxicity Assay to monitor cytotoxicity in HepG2 cells - 40 hour (AID 1224879); further: nearly all actives have a fitted effect of over 40% in size
Method in brief: as §5

[20] = A CellTox Green Cytotoxicity Assay to monitor cytotoxicity in HepG2 cells - 16 hour (AID 1224876); further: nearly all actives have a fitted effect of over 45% in size
Method in brief: as §5
On the % scale 0 is the no-effect control and ±100 the full control effect.

COc1ccc(/C(C)=C/C(=O)O)c(OC)c1
inactive: Potency [1] | Potency [2] | Potency [3] | outcome [4] | Potency [5] | Potency [6] | activity change, positive = activation [7] 8.11% [at 42.5 µM] | outcome [8] | Potency [9] | Potency [10] | Potency [11] | Potency [12] | Potency [13] | outcome [14] | max response [15] 6.45% | Potency [16] | Potency [17] | Potency [18] | Potency [19]

CC1(C)[C@@H]2CC[C@]3(C2)[C@@H]1C(=O)CCC3(C)C
inactive: Potency [1] | Potency [2] | Potency [3] | outcome [4] | Potency [5] | outcome [8] | Potency [9] | Potency [10] | Potency [11] | Potency [12] | Potency [13] | outcome [14] | max response [15] 3.71% | Potency [16] | Potency [20] | Potency [17] | Potency [18] | Potency [19]

CC(=O)Nc1cccc(N)c1
inactive: Potency [1] | Potency [2] | Potency [3] | outcome [4] | Potency [5] | Potency [6] | activity change, positive = activation [7] -3.33% | outcome [8] | Potency [9] | Potency [10] | Potency [11] | Potency [12] | Potency [13] | outcome [14] | max response [15] 15% | Potency [16] | Potency [20] | Potency [17] | Potency [18] | Potency [19]

CCOc1ccc(NC(C)=O)cc1N
inactive: Potency [1] | Potency [2] | Potency [3] | outcome [4] | Potency [5] | Potency [6] | activity change, positive = activation [7] 8.88% | outcome [8] | Potency [9] | Potency [10] | Potency [11] | Potency [12] | Potency [13] | outcome [14] | max response [15] 3.81% | Potency [16] | Potency [20] | Potency [17] | Potency [18] | Potency [19]

O=[N+]([O-])c1ccccc1CCO
inactive: Potency [1] | Potency [2] | Potency [3] | outcome [4] | Potency [5] | outcome [8] | Potency [9] | Potency [10] | Potency [11] | Potency [12] | Potency [13] | outcome [14] | max response [15] 16.6% | Potency [16] | Potency [20] | Potency [17] | Potency [18]

CC(C(=O)O)c1ccc2c(c1)Cc1cccnc1O2 (centres undefined)
inactive: Potency [1] | Potency [2] | Potency [3] | outcome [4] | Potency [5] | outcome [8] | Potency [9] | Potency [10] | Potency [11] | Potency [12] | Potency [13] | outcome [14] | max response [15] 1.21% | Potency [16] | Potency [20] | Potency [17] | Potency [18]

CCOc1cc(OCC)c(C(C)=O)cc1OCC
active: Potency [13] 19.2 µM | Potency [15] 19.2 µM
inactive: Potency [1] | Potency [2] | Potency [3] | outcome [4] | Potency [5] | activity change, positive = activation [7] -33.9% | outcome [8] | Potency [10] | Potency [11] | Potency [12] | outcome [14] | Potency [16] | Potency [20] | Potency [17] | Potency [18] | Potency [19]

O=C(Nc1ccccc1)c1cc([N+](=O)[O-])ccc1Cl
inactive: Potency [1] | Potency [2] | Potency [3] | outcome [4] | Potency [5] | activity change, positive = activation [7] -35.1% | outcome [8] | Potency [9] | Potency [10] | Potency [11] | Potency [12] | Potency [13] | outcome [14] | max response [15] -23.2% | Potency [20] | Potency [17] | Potency [18]
active: Potency [6] 54.5 µM

COC(=O)/C=C/C(C)=C\C=C\C(C)=C\C=C\C=C(C)\C=C\C=C(C)\C=C\C(=O)O
inactive: Potency [1] | Potency [2] | Potency [3] | outcome [4] | Potency [5] | Potency [6] | activity change, positive = activation [7] 4.73% | outcome [8] | Potency [10] | Potency [11] | Potency [12] | Potency [13] | outcome [14] | max response [15] 1.87% | Potency [16] | Potency [20] | Potency [17] | Potency [18] | Potency [19]

O=C1OC(=O)C2CC=CCC12 (centres undefined)
inactive: Potency [1] | Potency [2] | Potency [3] | outcome [4] | Potency [5] | outcome [8] | Potency [9] | Potency [10] | Potency [11] | Potency [12] | Potency [13] | outcome [14] | max response [15] 0.701% | Potency [16] | Potency [20] | Potency [17] | Potency [18] | Potency [19]

O=C(O)CNc1ccccc1
inactive: Potency [1] | Potency [2] | Potency [3] | outcome [4] | Potency [5] | Potency [6] | activity change, positive = activation [7] 8.78% | outcome [8] | Potency [9] | Potency [10] | Potency [11] | Potency [12] | Potency [13] | outcome [14] | max response [15] 5.54% | Potency [16] | Potency [20] | Potency [17] | Potency [18]

CC(=O)OCC(=O)[C@@]1(O)CC[C@H]2[C@@H]3CCC4=CC(=O)C=C[C@]4(C)[C@@]3(F)[C@@H](O)C[C@@]21C
inactive: Potency [1] | Potency [2] | Potency [3] | outcome [4] | Potency [5] | outcome [8] | Potency [9] | Potency [10] | Potency [11] | Potency [12] | Potency [13] | outcome [14] | max response [15] -21.2% | Potency [16] | Potency [17] | Potency [18] | Potency [19]

Cc1cc(C)c(C)c(O)c1
inactive: Potency [1] | Potency [2] | Potency [3] | outcome [4] | Potency [5] | Potency [6] | activity change, positive = activation [7] 1.16% | outcome [8] | Potency [9] | Potency [10] | Potency [11] | Potency [12] | Potency [13] | outcome [14] | max response [15] 0.904% | Potency [16] | Potency [20] | Potency [17] | Potency [18]
